Source: the emibetuzumab library of Makowski et al. (2022)
The list shows a part of the results. The hit rate among all sequences tested is not known here.

B1: VH:VL chains; a variant is named by its letters at X, in order (parent)
chain 1: QVQLVQSGAEVKKPGASVKVSCKASGYTFTDYXMHWVRQAPGQGLEWMGXVNPNXXXTTYNQKFEGRVTMTTDTSTSTAYMELRSLRSDDTAVYYCARXNXLDXWGQGTTVTVSS
chain 2: DIQMTQSPSSLSASVGDRVTITCSVSSSVSSIYLHWYQQKPGKAPKLLIYSTSNLASGVPSRFSGSGSGTDFTLTISSLQPEDFATYYCQVYSGYPLTFGGGTKVEIK

Variants of: B1
Assay: yeast display scFab, FACS + sequencing
Conditions: with MET
Procedure, shortened: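 Heavy-chain CDR mutant scFab yeast surface library, enriched by two magnetic rounds on HGFR-Fc-coated Protein A beads and then by FACS. Cells were labelled with 1 nM HGFR-Fc in PBSB with 1% milk and anti-Myc for 3 h at room temperature, and the top 50% antigen-positive cells were gated. Round-3 sorted and input populations were deep sequenced in two replicates. Antigen binding call: positive if a sequence occurred in both antigen-positive samples, negative if it occurred only in input.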
DRGGDDWV was tested, and the antigen binding call was “no binding”. With STGTSDLY the antigen binding call was “no binding”. AATTDSGD was tested, and the antigen binding call was “no binding”. With SAREGDAV the antigen binding call was “no binding”. With YTRGADGS the antigen binding call was “no binding”. In the case of YTRGADLA, the antigen binding call is reported as “no binding”. With YTRGASSS the antigen binding call was “binds”. In the case of YRRGASSS, the antigen binding call is reported as “binds”. In the case of AETKGSLA, the antigen binding call is reported as “no binding”. For SAAGGAAV chain 1 L45S, the antigen binding call was “no binding”. With DAEEDAGY the antigen binding call was “no binding”. FKTKSAGD was tested, and the antigen binding call was “no binding”. With FTGEAAGD the antigen binding call was “no binding”. With FGRGTSGD the antigen binding call was “no binding”. In the case of FGRRTYGD, the antigen binding call is reported as “binds”. FRRGDALD was tested, and the antigen binding call was “binds”. With FAARSYGD the antigen binding call was “no binding”. FRRGDAGD was tested, and the antigen binding call was “binds”. FKRGDAGD was tested, and the antigen binding call was “binds”. For VKKEDAGD, the antigen binding call was “no binding”. STAEDDWV was tested, and the antigen binding call was “no binding”. In the case of VTAGDDAV, the antigen binding call is reported as “no binding”. For AARADDVA, the antigen binding call was “no binding”. YRTRGAVD was tested, and the antigen binding call was “binds”. For VTTRGAVA, the antigen binding call was “no binding”. In the case of VTTGGAVD, the antigen binding call is reported as “no binding”. With VRTRGAVD the antigen binding call was “binds”. With YRTRGASD the antigen binding call was “binds”. For YKTRGAGD chain 1 Q43R, the antigen binding call was “binds”. For DTTKGDGS, the antigen binding call was “no binding”. With VEKGGDGV the antigen binding call was “no binding”. With DATRGAGD the antigen binding call was “no binding”. YRTRGAGD was tested, and the antigen binding call was “binds”. With SKAKGAWS the antigen binding call was “binds”. In the case of SKAGDAWD, the antigen binding call is reported as “no binding”. With FEETDAGD the antigen binding call was “no binding”. In the case of SEARSDWD, the antigen binding call is reported as “no binding”. With SETKGDWD the antigen binding call was “no binding”. SKRETAWS was tested, and the antigen binding call was “binds”. For SKAKGAWD, the antigen binding call was “binds”. For FEARDYWD, the antigen binding call was “binds”. With DKAKGDGS the antigen binding call was “no binding”. For DATGNVWS, the antigen binding call was “no binding”. In the case of YATTSFSF, the antigen binding call is reported as “no binding”. For FKAKGAWD, the antigen binding call was “binds”. In the case of SKTKSDVD, the antigen binding call is reported as “no binding”. In the case of SKERGDVD, the antigen binding call is reported as “no binding”. For SKTRGAWD, the antigen binding call was “binds”. With FGTKGAWD the antigen binding call was “no binding”. In the case of SKAKGSSD, the antigen binding call is reported as “binds”. With SKRKSSSD the antigen binding call was “no binding”. For FGEEDFSS chain 1 W105R, the antigen binding call was “no binding”. For VGGTSDVV, the antigen binding call was “no binding”. VEEEGSGV was tested, and the antigen binding call was “no binding”. With VRTGDSAY the antigen binding call was “binds”. In the case of VTGEDSLD, the antigen binding call is reported as “no binding”. With VTGTSSLD the antigen binding call was “no binding”. In the case of VRAGSSLD, the antigen binding call is reported as “binds”. VRGKDSLD was tested, and the antigen binding call was “binds”. In the case of VRAGDDVD, the antigen binding call is reported as “no binding”. With VEAGDSLD the antigen binding call was “no binding”. In the case of VRTKAVAY, the antigen binding call is reported as “no binding”. With VRAGDSLD the antigen binding call was “binds”. With VEETSSLD the antigen binding call was “no binding”. DRTGDDVY was tested, and the antigen binding call was “no binding”. For VTTKSYLV, the antigen binding call was “no binding”. For DAARGDGV, the antigen binding call was “no binding”. For VRKGGSLD, the antigen binding call was “binds”. For VRTGDDGV, the antigen binding call was “no binding”. For VAGTGSLD, the antigen binding call was “no binding”. VRAGSSWD was tested, and the antigen binding call was “binds”. For VKTGGSLD, the antigen binding call was “no binding”. In the case of VRTGDSLD, the antigen binding call is reported as “binds”. For AETKGFAV, the antigen binding call was “no binding”. VKGASDVA was tested, and the antigen binding call was “no binding”. With YRGRASGA the antigen binding call was “binds”. YRAGAAVA was tested, and the antigen binding call was “binds”. YTGTSSGA was tested, and the antigen binding call was “no binding”. VRAGADVA was tested, and the antigen binding call was “no binding”. With YRAAGSGA the antigen binding call was “binds”. In the case of YGGRAAGA, the antigen binding call is reported as “no binding”. YRGGASGA was tested, and the antigen binding call was “binds”. For YEGGTSGA, the antigen binding call was “no binding”. VEEEGDAV was tested, and the antigen binding call was “no binding”. For DRAGDSGA, the antigen binding call was “no binding”. In the case of SREAASLA, the antigen binding call is reported as “no binding”. With DRAGDAGA the antigen binding call was “no binding”. YRARSSGA was tested, and the antigen binding call was “binds”. With YRARSAGA the antigen binding call was “binds”. In the case of YRGANSGA, the antigen binding call is reported as “no binding”. For YRAGASLA, the antigen binding call was “binds”. YRAGSSGA was tested, and the antigen binding call was “binds”. In the case of DEGGDAGD, the antigen binding call is reported as “no binding”. For VAEKGDAA, the antigen binding call was “no binding”. With VEKGGDWD the antigen binding call was “no binding”. FKGEGDVY was tested, and the antigen binding call was “no binding”. For VKTGGDVA, the antigen binding call was “no binding”. YRAGASGA was tested, and the antigen binding call was “binds”. YRKGSAAA was tested, and the antigen binding call was “binds”. YRKEGAAA was tested, and the antigen binding call was “binds”. For YRKEAAAA, the antigen binding call was “binds”. With DAKEGAAA the antigen binding call was “no binding”. For VAEAAVGD, the antigen binding call was “no binding”. With AETKGDWV the antigen binding call was “no binding”. For VEGTSAVY, the antigen binding call was “no binding”. With VKKEDDVV the antigen binding call was “no binding”. In the case of VRAGGAWV, the antigen binding call is reported as “binds”. With VRGTGAVY the antigen binding call was “no binding”. In the case of VRGGGAAV, the antigen binding call is reported as “binds”. VRGAGAWV was tested, and the antigen binding call was “no binding”. VREGAAAV was tested, and the antigen binding call was “no binding”. For VAGGGAAV, the antigen binding call was “no binding”. VRGGGAAY was tested, and the antigen binding call was “binds”. In the case of VEGGGFAY, the antigen binding call is reported as “no binding”. VRGGGAWV was tested, and the antigen binding call was “binds”. For VRAGGDWV, the antigen binding call was “no binding”. With DTTGSAVV the antigen binding call was “no binding”. For FTGTSDLY, the antigen binding call was “no binding”. FRGRGSWS was tested, and the antigen binding call was “binds”. FRGRDSWS was tested, and the antigen binding call was “binds”. FRGRDFGS was tested, and the antigen binding call was “no binding”. FRGRGAWS was tested, and the antigen binding call was “binds”. FRGRGSVS was tested, and the antigen binding call was “binds”. For FEATASWS, the antigen binding call was “no binding”. With FRGRDYGS the antigen binding call was “no binding”. In the case of AGGGNDGA, the antigen binding call is reported as “no binding”. For VTGGDDWY, the antigen binding call was “no binding”. In the case of AARADAVV, the antigen binding call is reported as “no binding”. With FRGRGAAS the antigen binding call was “binds”. In the case of FRGRGAGS, the antigen binding call is reported as “binds”. With FRGRGFLS the antigen binding call was “no binding”. In the case of FRGRGDLS, the antigen binding call is reported as “no binding”. For FRGRGSLS, the antigen binding call was “binds”. With FRGRGALS the antigen binding call was “binds”. SGKKSSGV was tested, and the antigen binding call was “no binding”. For VEGTSAVF, the antigen binding call was “no binding”. In the case of FRGRASLS, the antigen binding call is reported as “binds”. With YRRRGFGY the antigen binding call was “binds”. For YRRRGDGY, the antigen binding call was “binds”. In the case of YAAKSDGY, the antigen binding call is reported as “no binding”. YRRRGAGY was tested, and the antigen binding call was “binds”. For DRERGDGY, the antigen binding call was “no binding”. In the case of YRRRGVGY, the antigen binding call is reported as “binds”. In the case of FAAAGFVA, the antigen binding call is reported as “no binding”. For VKREAVGV, the antigen binding call was “no binding”. YRRRGSGY was tested, and the antigen binding call was “binds”. In the case of YRRRGFGS, the antigen binding call is reported as “binds”. YRTRGALS was tested, and the antigen binding call was “binds”. YRTGAALS was tested, and the antigen binding call was “binds”. SRTRGFGS was tested, and the antigen binding call was “no binding”. For VREGDYLS, the antigen binding call was “no binding”. With VRTRGALS the antigen binding call was “binds”. With DREEGAGS the antigen binding call was “no binding”. In the case of YAREAALS, the antigen binding call is reported as “no binding”. DAEESDGA was tested, and the antigen binding call was “no binding”. For DGTKSYGV, the antigen binding call was “no binding”. With VTGGDDWV the antigen binding call was “no binding”. For FAEGAAAV, the antigen binding call was “no binding”. In the case of FKTGGAAV, the antigen binding call is reported as “binds”. DKTGDAAV was tested, and the antigen binding call was “no binding”. In the case of FKTKSDAV, the antigen binding call is reported as “no binding”. In the case of FKTESAAV, the antigen binding call is reported as “binds”. With YTTGGAAV the antigen binding call was “no binding”. With AKTKSDVA the antigen binding call was “no binding”. In the case of DATGGDVY, the antigen binding call is reported as “no binding”. For VAEKGDWY, the antigen binding call was “no binding”. FRTGDSVD was tested, and the antigen binding call was “binds”. In the case of FGKEDSVD, the antigen binding call is reported as “no binding”. FATTDSVD was tested, and the antigen binding call was “no binding”. FRTGDSWD was tested, and the antigen binding call was “binds”. For YARADDVA, the antigen binding call was “no binding”. With FGAKGSSS the antigen binding call was “no binding”. In the case of VKAGDSSS, the antigen binding call is reported as “binds”. In the case of VEAGDSSS, the antigen binding call is reported as “no binding”. In the case of YRAGDSSS, the antigen binding call is reported as “binds”. For YRRKGSSS, the antigen binding call was “binds”. In the case of YRAKGSSS, the antigen binding call is reported as “binds”. VKAGDAWS was tested, and the antigen binding call was “no binding”. SEGTSAVF was tested, and the antigen binding call was “no binding”. In the case of DTKAASSS, the antigen binding call is reported as “no binding”. For DKERGDLV, the antigen binding call was “no binding”. In the case of DTRTAYGF, the antigen binding call is reported as “no binding”. In the case of YRAEGSSS, the antigen binding call is reported as “binds”. YRAKSSSS was tested, and the antigen binding call was “binds”. In the case of VKGRADVF, the antigen binding call is reported as “no binding”. In the case of DRGGDDVY, the antigen binding call is reported as “no binding”. In the case of YRGGDDLY, the antigen binding call is reported as “no binding”. In the case of YAGGDFAY, the antigen binding call is reported as “no binding”. DREEGSSY was tested, and the antigen binding call was “no binding”. With YRGGDSAY the antigen binding call was “binds”. With YRAGGSSY the antigen binding call was “binds”. In the case of DRGGDDWY, the antigen binding call is reported as “no binding”. YRGGDSSY was tested, and the antigen binding call was “binds”. With ARGKASSY the antigen binding call was “no binding”. DRREGYGA was tested, and the antigen binding call was “no binding”. For DTTRDDSD, the antigen binding call was “no binding”. For VTTKSDWV, the antigen binding call was “no binding”. AGKGGFAY was tested, and the antigen binding call was “no binding”. With VEARNDWA chain 1 M81I the antigen binding call was “no binding”. For YRRGGAWD, the antigen binding call was “binds”. YRRRGAWD was tested, and the antigen binding call was “binds”. With VETKGDWD the antigen binding call was “no binding”. In the case of FRRGGAWD, the antigen binding call is reported as “binds”. YETKGDWD was tested, and the antigen binding call was “no binding”. For AETKGDWD, the antigen binding call was “binds”. DTEGGSAS was tested, and the antigen binding call was “no binding”. DEGGTAVV was tested, and the antigen binding call was “no binding”. In the case of DGARNAAA, the antigen binding call is reported as “no binding”. With DEGGTAGV the antigen binding call was “no binding”. In the case of DEGGTDLD, the antigen binding call is reported as “no binding”.
